Where a name gives a salt, the structure may show the parent alone. ± gives the standard deviation of the averaged measurements.
What was measured:
[1] = test system: Saccharomyces cerevisiae BY4741 SeMeCo community; test: mean cell size (pixel area) (pixels); higher = larger cells; conditions: 10 µM; 24 h; SM minimal medium
Summary of the method: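 A fluorescent Saccharomyces cerevisiae BY4741 community carrying four plasmids was used, with each plasmid complementing one auxotrophy and bearing a fluorescent marker. An overnight preculture at OD600 = 1.0 was diluted to OD600 = 0.3, and 70 µl went into 384-well plates acoustically predosed with drug (final 10 µM) in SM medium for 24 h. After paraformaldehyde fixation, cells were imaged by automated confocal microscopy and analysed in Harmony, giving the mean cell pixel area per well. Each value is the average of 3 replicates. Same SeMeCo high-content imaging drug screen: Selleck FDA-approved drugs at 10 µM, 24 h in SM medium, 384-well plates, 3 replicates.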

[2] = test system: Saccharomyces cerevisiae BY4741 SeMeCo community; test: z-score of subpopulation abundance vs DMSO median, subpopulation auxotrophic for M; higher = larger share of this subpopulation than in DMSO controls; conditions: 10 µM; 24 h; SM minimal medium; subpopulation (auxotrophy): M
Summary of the method: (§1)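 Subpopulation abundance was reported as a z-score against the median of vehicle wells. The Saccharomyces cerevisiae BY4741 community, carrying four plasmids that each restored one auxotrophy and encoded a distinct fluorescent protein, was grown 24 h in minimal SM medium in 384-well plates holding library drugs at 10 µM final. Cells were paraformaldehyde-fixed and imaged by automated confocal microscopy, with single-auxotroph fluorescent strains used for thresholds and autofluorescence correction.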

[3] = test system: Saccharomyces cerevisiae BY4741 SeMeCo community; test: z-score of subpopulation abundance vs DMSO median, subpopulation auxotrophic for L; higher = larger share of this subpopulation than in DMSO controls; conditions: 10 µM; 24 h; SM minimal medium; subpopulation (auxotrophy): L
Summary of the method: as §1

[4] = test system: Saccharomyces cerevisiae BY4741 SeMeCo community; test: z-score of subpopulation abundance vs DMSO median, subpopulation auxotrophic for H; higher = larger share of this subpopulation than in DMSO controls; conditions: 10 µM; 24 h; SM minimal medium; subpopulation (auxotrophy): H
Summary of the method: as §1

[5] = test system: Saccharomyces cerevisiae BY4741 SeMeCo community; test: z-score of subpopulation abundance vs DMSO median, subpopulation auxotrophic for LU; higher = larger share of this subpopulation than in DMSO controls; conditions: 10 µM; 24 h; SM minimal medium; subpopulation (auxotrophy): LU
Summary of the method: as §1

[6] = test system: Saccharomyces cerevisiae BY4741 SeMeCo community; test: z-score of subpopulation abundance vs DMSO median, subpopulation auxotrophic for LM; higher = larger share of this subpopulation than in DMSO controls; conditions: 10 µM; 24 h; SM minimal medium; subpopulation (auxotrophy): LM
Summary of the method: as §1

[7] = test system: Saccharomyces cerevisiae BY4741 SeMeCo community; test: z-score of subpopulation abundance vs DMSO median, subpopulation auxotrophic for HM; higher = larger share of this subpopulation than in DMSO controls; conditions: 10 µM; 24 h; SM minimal medium; subpopulation (auxotrophy): HM
Summary of the method: as §1

[8] = test system: Saccharomyces cerevisiae BY4741 SeMeCo community; test: z-score of subpopulation abundance vs DMSO median, subpopulation auxotrophic for HU; higher = larger share of this subpopulation than in DMSO controls; conditions: 10 µM; 24 h; SM minimal medium; subpopulation (auxotrophy): HU
Summary of the method: as §1

[9] = test system: Saccharomyces cerevisiae BY4741 SeMeCo community; test: z-score of subpopulation abundance vs DMSO median, subpopulation auxotrophic for UM; higher = larger share of this subpopulation than in DMSO controls; conditions: 10 µM; 24 h; SM minimal medium; subpopulation (auxotrophy): UM
Summary of the method: as §1

[10] = test system: Saccharomyces cerevisiae BY4741 SeMeCo community; test: z-score of subpopulation abundance vs DMSO median, subpopulation auxotrophic for HL; higher = larger share of this subpopulation than in DMSO controls; conditions: 10 µM; 24 h; SM minimal medium; subpopulation (auxotrophy): HL
Summary of the method: as §1

[11] = test system: Saccharomyces cerevisiae BY4741 SeMeCo community; test: z-score of subpopulation abundance vs DMSO median, subpopulation auxotrophic for HLU; higher = larger share of this subpopulation than in DMSO controls; conditions: 10 µM; 24 h; SM minimal medium; subpopulation (auxotrophy): HLU
Summary of the method: as §1

[12] = test system: Saccharomyces cerevisiae BY4741 SeMeCo community; test: z-score of subpopulation abundance vs DMSO median, subpopulation auxotrophic for HLM; higher = larger share of this subpopulation than in DMSO controls; conditions: 10 µM; 24 h; SM minimal medium; subpopulation (auxotrophy): HLM
Summary of the method: as §1

[13] = test system: Saccharomyces cerevisiae BY4741 SeMeCo community; test: z-score of subpopulation abundance vs DMSO median, subpopulation auxotrophic for HUM; higher = larger share of this subpopulation than in DMSO controls; conditions: 10 µM; 24 h; SM minimal medium; subpopulation (auxotrophy): HUM
Summary of the method: as §1

[14] = test system: Saccharomyces cerevisiae BY4741 SeMeCo community; test: z-score of subpopulation abundance vs DMSO median, subpopulation auxotrophic for LUM; higher = larger share of this subpopulation than in DMSO controls; conditions: 10 µM; 24 h; SM minimal medium; subpopulation (auxotrophy): LUM
Summary of the method: as §1

[15] = test system: Saccharomyces cerevisiae BY4741 SeMeCo community; test: z-score of subpopulation abundance vs DMSO median, subpopulation auxotrophic for HLUM; higher = larger share of this subpopulation than in DMSO controls; conditions: 10 µM; 24 h; SM minimal medium; subpopulation (auxotrophy): HLUM
Summary of the method: as §1

[16] = test system: Saccharomyces cerevisiae BY4741 SeMeCo community; test: z-score of prototroph abundance vs DMSO median; higher = larger share of this subpopulation than in DMSO controls; conditions: 10 µM; 24 h; SM minimal medium; subpopulation (auxotrophy): Prototroph
Summary of the method: as §1

[17] = test system: Saccharomyces cerevisiae BY4741 SeMeCo community; test: z-score of subpopulation abundance vs DMSO median, subpopulation auxotrophic for U; higher = larger share of this subpopulation than in DMSO controls; conditions: 10 µM; 24 h; SM minimal medium; subpopulation (auxotrophy): U
Summary of the method: as §1

| Compound | mean cell size [1] | z-score of subpopulation abundance [2] | z-score of subpopulation abundance [3] | z-score of subpopulation abundance [4] | z-score of subpopulation abundance [5] | z-score of subpopulation abundance [6] | z-score of subpopulation abundance [7] | z-score of subpopulation abundance [8] | z-score of subpopulation abundance [9] | z-score of subpopulation abundance [10] | z-score of subpopulation abundance [11] | z-score of subpopulation abundance [12] | z-score of subpopulation abundance [13] | z-score of subpopulation abundance [14] | z-score of subpopulation abundance [15] | z-score of prototroph abundance [16] | z-score of subpopulation abundance [17] |
| --- | --- | --- | --- | --- | --- | --- | --- | --- | --- | --- | --- | --- | --- | --- | --- | --- | --- |
| CCCCNc1ccc(C(=O)OCCN(C)C)cc1 [Tetracaine HCl] | 12.52 ± 0.015 | 0.03 | -0.03 | -0.2 | 1.2 | 0.43 | 0.5 | 0.08 | 0.04 | 0 | -0.27 | 0.52 | 0.58 | 0 | 0.94 |  |  |
| O=C(O)c1ccccc1O [Salicylic acid] | 12.4 ± 0.14 | -0.07 | -0.26 | -0.17 | -0.68 | -0.74 | 0.33 |  | -0.89 | -0.19 | -0.57 | -1.09 | -1.03 | -0.79 | -0.68 | 0.79 | -0.01 |
| Clc1ccc(COC(Cn2ccnc2)c2ccc(Cl)cc2Cl)cc1 (configuration not stated) [Econazole nitrate] | 11.9 ± 0.2 | -2.24 | -3.48 | 15.7 | 1.14 | -1.64 | 2.52 |  | 10.3 | 5.56 | 6.46 | 10.7 | 6.6 | 1.67 | 9.87 | -8.44 | 3.05 |
| Clc1ccc(C(Cn2ccnc2)OCc2ccsc2Cl)c(Cl)c1 (configuration not stated) [Tioconazole] | 12.1 ± 0.12 | -0.92 | -2.45 | 19.7 | -0.51 | -1.99 | 3.87 |  | 8.69 | 6.06 | 3.35 | 20 | 3.39 | 4.03 | 15.6 | -7.82 | 1.22 |
| COC(=O)C1=C(C)NC(C)=C(C(=O)OC)C1c1ccccc1[N+](=O)[O-] [Nifedipine] | 12.5 ± 0.2 | 0.13 | 0.52 | 0.64 | 0.14 | 0.48 | -0.14 | -0.68 | 0.26 | -0.95 | 1.29 | 0.5 | -0.1 | 0.34 |  | -0.35 | 0.12 |
| CC1(C)[C@H](C(=O)O)N2C(=O)C[C@H]2S1(=O)=O [Sulbactam] | 12.3 ± 0.16 | 0.57 | 0.57 | -0.12 | -0.53 | 1.07 | -0.43 |  | -0.39 | -0.53 | -0.86 | -1.04 | -0.35 | -0.1 | -0.44 |  | -0.63 |
| CC1(C)S[C@@H]2[C@H](NC(=O)[C@H](N)c3ccccc3)C(=O)N2[C@H]1C(=O)O [Ampicillin sodium] | 12.3 ± 0.15 | -0.4 | 0.09 |  | 0.12 | -0.28 | -0.71 |  | -0.31 | -0.73 | -0.42 | -0.99 | -0.12 | -0.14 | -0.67 | 0.8 | 0.29 |
| C#C[C@]1(O)CC[C@H]2[C@@H]3CCc4cc(O)ccc4[C@H]3CC[C@@]21C [Ethinyl Estradiol] | 12.8 ± 0.2 | 0.05 | -0.55 | 0.36 | -1.41 | -0.77 | 0 |  | -1.64 | -0.69 | -0.36 | -0.72 | -0.88 | -1.48 | -1.02 | 1.23 | -1.01 |
| CC(C(=O)O)c1ccc2c(c1)Cc1cccnc1O2 (configuration not stated) [Pranoprofen] | 12.56 ± 0.067 | -0.49 | -0.28 | -0.08 | -0.35 | -0.7 | 0.14 |  | -0.93 | -0.22 | -0.3 | 0.61 | 0.27 | -0.12 | -0.06 | 0.32 | 0.43 |
| N#Cc1ccc2[nH]cc(CCCCN3CCN(c4ccc5oc(C(N)=O)cc5c4)CC3)c2c1 [Vilazodone] | 12.2 ± 0.28 | 0.28 | 0.06 | 0 | -0.57 | 0.35 | -0.16 | -0.93 | -0.2 | -0.17 | 0.77 | 0.08 | -0.53 | 0.72 |  | 0.6 |  |
| CC1(C)S[C@@H]2[C@H](NC(=O)Cc3ccccc3)C(=O)N2[C@H]1C(=O)O [Penicillin G Sodium] | 12.6 ± 0.34 | -0.8 | -0.1 | -0.3 | 0.16 | -0.29 |  | -0.78 | -0.23 | -0.32 | -0.18 | -0.09 | -0.66 |  | 1.41 | 0.77 | 0.06 |
| CCCOc1ccc(C(=O)OCCN(CC)CC)cc1N [Proparacaine HCl] | 12.56 ± 0.068 | -0.55 | 0.26 | -0.4 | 0.25 | -0.38 | -0.65 | -0.31 | -0.06 | -0.68 | -0.61 | -0.35 | -0.66 | -0.49 |  | 0.46 | 0.18 |
| CC(=O)OCC1=C(C(=O)O)N2C(=O)[C@@H](NC(=O)CSc3ccncc3)[C@H]2SC1 [Cephapirin Benzathine] | 12.7 ± 0.17 | -0.98 | -0.54 | 1.45 | 0.44 | 0.09 | 0.66 | 1.01 | -0.24 | 0.48 | 0.25 | 0.47 | 0.27 |  |  | -0.46 |  |
| CN1CCN(c2c(F)cc3c(=O)c(C(=O)O)cn4c3c2OCN4C)CC1 [Marbofloxacin] | 12.1 ± 0.38 | 0.52 | -1.17 | -1.41 | 0.12 | -0.36 |  | -0.06 | -0.02 | -0.85 | -0.27 | -0.54 | 0.33 | -0.82 | -0.72 | 0.49 | 0.59 |
| c1ccc2[nH]c(-c3cscn3)nc2c1 [Thiabendazole] | 12.3 ± 0.24 | 0.77 | -0.23 | -0.52 | -0.61 | 0.06 | -0.37 | -0.69 | -0.41 | -0.01 | -0.4 | -0.38 | 0.33 | 0.16 |  |  | -0.7 |
